Experimental data from PubChem BioAssay AID651871 (Sanford-Burnham Center for Chemical Genomics, 2012).
Where “and” joins values, the source holds several entries; their conditions need not be identical. Equal entries are not always repeated.

The compounds below were run on H9c2 (assay: cardiomyocyte survival under oxidative or metabolic stress – cell-based, panel, H9c2 and HL-1, ATP luminescence, set 2, SAR follow-up (AID 651871;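 also: cells exposed to stressor for 2 h before ATP readout; reference of the scale not given here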)). Conditions: H9c2/HL-1 cardiomyocytes, 2-deoxyglucose stress, with 2-deoxyglucose; run 13, at 79 µM (top of the series).
`COc1ccc2c(c1OC)C(=O)N1c3ccccc3C(=O)N(Cc3cccc(Cl)c3Cl)C21` (stereo not drawn) was tested, and the activity (protection/inhibition) was 81.4% and 89.7% and -5.69%. `COc1ccc2nc(-c3cc(OC)c(OC)c(OC)c3)cc(C(=O)NCC(=O)Nc3ccc(C(C)=O)cc3)c2c1` was tested, and the activity (protection/inhibition) was 86.7%. `CCOC(=O)c1cccc(NC(=O)CNC(=O)c2cc(-c3cc(OC)c(OC)c(OC)c3)nc3ccccc23)c1` showed an activity (protection/inhibition) of 92.9%.
